Data from the supplement of paper PMC10849652.
Of roughly 8,800 targets only a part is listed; those with a hit were picked by preference. About 0.5% of all pairs of compound and target were hits.

Assays:
Assay in all cases: log2 fold change, soluble protein after heating vs DMSO (PISA); higher = thermal stabilisation; K562 lysate, 10 uM; active = over 0.2 and 3.5 SD of the protein, either way, in both replicates (recomputed)
lapatinib = compound: CS(=O)(=O)CCNCc1ccc(-c2ccc3ncnc(Nc4ccc(OCc5cccc(F)c5)c(Cl)c4)c3c2)o1 [lapatinib]
Method in brief: (§1)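 A 30 min treatment with 10 μM compound was applied to crude K562 extract at 1 mg/mL protein in PBS pH 7.4 with 1 mM MgCl2. Heating for 3 min spanned 48°C-58°C, after which aliquots were pooled, adjusted to 0.5% NP-40 at 4°C and spun at 21,000xg for 90 min. TMTpro 16plex LC-MS/MS of the supernatant, with channel sums equalised, gave values recorded as log-two fold change in thermal stability against solvent controls, from duplicates.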

pictilisib = compound: CS(=O)(=O)N1CCN(Cc2cc3nc(-c4cccc5[nH]ncc45)nc(N4CCOCC4)c3s2)CC1 [pictilisib]
Method in brief: as §1

crizotinib = compound: C[C@@H](Oc1cc(-c2cnn(C3CCNCC3)c2)cnc1N)c1c(Cl)ccc(F)c1Cl [crizotinib]
Method in brief: as §1

[1] = compound: C[C@H](C1=CC=C(C=C1)C(=O)NC2=C3C=CNC3=NC=C2)N
Method in brief: as §1

duvelisib = compound: C[C@H](Nc1ncnc2nc[nH]c12)c1cc2cccc(Cl)c2c(=O)n1-c1ccccc1 [duvelisib]
Method in brief: as §1

gandotinib = compound: Cc1cc(Nc2cc(CN3CCOCC3)c3nc(C)c(Cc4ccc(Cl)cc4F)n3n2)n[nH]1 [gandotinib]
Method in brief: as §1

tozasertib = compound: Cc1cc(Nc2cc(N3CCN(C)CC3)nc(Sc3ccc(NC(=O)C4CC4)cc3)n2)n[nH]1 [tozasertib]
Method in brief: as §1

doramapimod = compound: Cc1ccc(-n2nc(C(C)(C)C)cc2NC(=O)Nc2ccc(OCCN3CCOCC3)c3ccccc23)cc1 [doramapimod]
Method in brief: as §1

bafetinib = compound: Cc1ccc(NC(=O)c2ccc(CN3CC[C@H](N(C)C)C3)c(C(F)(F)F)c2)cc1Nc1nccc(-c2cncnc2)n1 [bafetinib]
Method in brief: as §1

[2] = compound: Cc1cccc(CC(=O)N2CCc3c2ccc(-c2cn(C)c4ncnc(N)c24)c3F)n1
Method in brief: as §1

nilotinib = compound: Cc1cn(-c2cc(NC(=O)c3ccc(C)c(Nc4nccc(-c5cccnc5)n4)c3)cc(C(F)(F)F)c2)cn1 [nilotinib]
Method in brief: as §1

[3] = compound: Cc1nc(Nc2n[nH]c3c2CN(C(=O)N[C@H](CN(C)C)c2ccccc2)C3(C)C)c2sccc2n1
Method in brief: as §1

dasatinib = compound: Cc1nc(Nc2ncc(C(=O)Nc3c(C)cccc3Cl)s2)cc(N2CCN(CCO)CC2)n1 [dasatinib]
Method in brief: as §1

[4] = compound: Cc1ncc(-c2ccnc(Nc3ccc(S(C)(=O)=O)cc3)n2)n1C(C)C
Method in brief: as §1

[5] = compound: Cn1cc(-c2ccc3c(c2)CCN3C(=O)Cc2cccc(C(F)(F)F)c2)c2c(N)ncnc21
Method in brief: as §1

quisinostat = compound: Cn1cc(CNCC2CCN(c3ncc(C(=O)NO)cn3)CC2)c2ccccc21 [quisinostat]
Method in brief: as §1

tipifarnib = compound: Cn1cncc1[C@@](N)(c1ccc(Cl)cc1)c1ccc2c(c1)c(-c1cccc(Cl)c1)cc(=O)n2C [tipifarnib]
Method in brief: as §1

[6] = compound: NC(=O)Nc1cc(-c2cccc(F)c2)sc1C(=O)N[C@H]1CCCNC1
Method in brief: as §1

[7] = compound: NC(=O)c1cnc(N[C@@H]2CCCC[C@@H]2N)nc1Nc1cccc(-n2nccn2)c1
Method in brief: as §1

[8] = compound: NC1(c2ccc(-c3nc4ccn5c(=O)[nH]nc5c4cc3-c3ccccc3)cc2)CCC1
Method in brief: as §1

Measured: log2 fold change

USE1 (UniProt Q9NZ43)
Chain of UniProt Q9NZ43 (Q9NZ43 whole entry, looked up): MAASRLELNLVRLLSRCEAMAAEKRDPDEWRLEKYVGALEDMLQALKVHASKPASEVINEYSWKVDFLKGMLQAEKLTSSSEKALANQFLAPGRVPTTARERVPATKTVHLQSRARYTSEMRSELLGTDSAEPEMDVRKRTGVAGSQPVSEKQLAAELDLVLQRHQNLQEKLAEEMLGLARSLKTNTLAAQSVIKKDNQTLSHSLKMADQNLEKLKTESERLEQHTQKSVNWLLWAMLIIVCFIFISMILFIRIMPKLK
inactive: lapatinib -0.035 | pictilisib 0.088 | crizotinib -0.057 | [1] 0.039 | duvelisib -0.056 | gandotinib -0.103 | tozasertib 0.011 | doramapimod 0.112 | bafetinib -0.019 | [2] 0.027 | nilotinib -0.019 | [3] 0.038 | dasatinib 0.068 | [4] 0.057 | [5] 0.02 | quisinostat 0.08 | tipifarnib -0.021 | [6] 0.029 | [7] -0.027 | [8] 0.025

ZC3H13 (UniProt Q5T200)
Chain of UniProt Q5T200 (Q5T200 whole entry, looked up): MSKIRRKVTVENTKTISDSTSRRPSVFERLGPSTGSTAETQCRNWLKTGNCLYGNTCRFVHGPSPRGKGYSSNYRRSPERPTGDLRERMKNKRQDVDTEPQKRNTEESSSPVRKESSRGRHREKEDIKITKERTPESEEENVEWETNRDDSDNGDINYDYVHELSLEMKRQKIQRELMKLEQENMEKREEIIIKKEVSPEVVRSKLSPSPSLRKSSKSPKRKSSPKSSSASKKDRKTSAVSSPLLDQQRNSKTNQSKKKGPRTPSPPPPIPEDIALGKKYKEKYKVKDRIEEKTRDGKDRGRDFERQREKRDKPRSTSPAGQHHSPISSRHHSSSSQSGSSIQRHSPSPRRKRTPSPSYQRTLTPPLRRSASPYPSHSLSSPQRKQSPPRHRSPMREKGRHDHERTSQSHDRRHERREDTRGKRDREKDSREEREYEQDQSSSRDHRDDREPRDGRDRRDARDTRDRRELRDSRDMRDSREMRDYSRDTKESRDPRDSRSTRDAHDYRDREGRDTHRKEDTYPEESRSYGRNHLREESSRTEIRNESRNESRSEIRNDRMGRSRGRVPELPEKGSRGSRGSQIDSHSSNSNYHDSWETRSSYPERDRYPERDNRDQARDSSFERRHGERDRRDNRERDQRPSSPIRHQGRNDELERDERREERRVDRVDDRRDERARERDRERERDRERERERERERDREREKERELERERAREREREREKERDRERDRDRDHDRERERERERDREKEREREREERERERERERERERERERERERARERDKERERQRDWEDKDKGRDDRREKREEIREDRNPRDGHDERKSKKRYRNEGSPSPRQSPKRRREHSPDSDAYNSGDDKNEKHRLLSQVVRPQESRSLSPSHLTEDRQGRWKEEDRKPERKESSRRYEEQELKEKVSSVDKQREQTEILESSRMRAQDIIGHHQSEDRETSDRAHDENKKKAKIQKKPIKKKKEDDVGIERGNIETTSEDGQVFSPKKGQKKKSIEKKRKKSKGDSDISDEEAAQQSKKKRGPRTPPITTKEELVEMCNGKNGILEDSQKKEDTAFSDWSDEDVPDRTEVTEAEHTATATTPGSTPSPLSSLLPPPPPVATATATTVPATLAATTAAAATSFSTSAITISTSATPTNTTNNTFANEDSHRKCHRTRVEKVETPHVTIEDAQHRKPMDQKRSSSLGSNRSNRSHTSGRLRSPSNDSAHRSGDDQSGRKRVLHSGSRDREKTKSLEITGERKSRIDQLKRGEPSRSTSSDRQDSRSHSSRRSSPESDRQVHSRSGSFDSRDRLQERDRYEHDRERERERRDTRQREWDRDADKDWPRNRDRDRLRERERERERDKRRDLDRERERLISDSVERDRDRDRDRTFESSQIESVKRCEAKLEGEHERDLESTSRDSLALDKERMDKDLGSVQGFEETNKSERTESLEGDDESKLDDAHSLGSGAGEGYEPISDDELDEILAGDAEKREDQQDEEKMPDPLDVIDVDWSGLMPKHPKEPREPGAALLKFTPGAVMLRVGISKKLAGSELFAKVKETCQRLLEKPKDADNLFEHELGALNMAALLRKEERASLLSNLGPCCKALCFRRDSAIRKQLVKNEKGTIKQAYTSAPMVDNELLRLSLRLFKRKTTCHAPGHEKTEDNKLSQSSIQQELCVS
inactive: lapatinib -0.013 | pictilisib -0.022 | crizotinib -0.057 | [1] 0.039 | duvelisib 0.041 | gandotinib -0.063 | tozasertib 0.062 | doramapimod 0.149 | bafetinib 0.017 | [2] 0.102 | nilotinib -0.033 | [3] 0.137 | dasatinib -0.035 | [4] 0.144 | [5] -0.044 | quisinostat -0.067 | tipifarnib -0.184 | [6] 0.002 | [7] 0.028 | [8] -0.049

ZHX1 (UniProt Q9UKY1)
active: [1] -0.57 | gandotinib 0.475 | [2] 0.431
inactive: lapatinib 0.014 | pictilisib 0.003 | crizotinib 0.018 | duvelisib 0.038 | tozasertib -0.09 | doramapimod -0.013 | bafetinib -0.08 | nilotinib 0.011 | [3] -0.012 | dasatinib 0 | [4] 0.06 | [5] -0.096 | quisinostat -0.035 | tipifarnib 0.007 | [6] 0.039 | [7] -0.047 | [8] -0.011

ZNF609 (UniProt O15014)
Chain of UniProt O15014 (O15014 whole entry, looked up): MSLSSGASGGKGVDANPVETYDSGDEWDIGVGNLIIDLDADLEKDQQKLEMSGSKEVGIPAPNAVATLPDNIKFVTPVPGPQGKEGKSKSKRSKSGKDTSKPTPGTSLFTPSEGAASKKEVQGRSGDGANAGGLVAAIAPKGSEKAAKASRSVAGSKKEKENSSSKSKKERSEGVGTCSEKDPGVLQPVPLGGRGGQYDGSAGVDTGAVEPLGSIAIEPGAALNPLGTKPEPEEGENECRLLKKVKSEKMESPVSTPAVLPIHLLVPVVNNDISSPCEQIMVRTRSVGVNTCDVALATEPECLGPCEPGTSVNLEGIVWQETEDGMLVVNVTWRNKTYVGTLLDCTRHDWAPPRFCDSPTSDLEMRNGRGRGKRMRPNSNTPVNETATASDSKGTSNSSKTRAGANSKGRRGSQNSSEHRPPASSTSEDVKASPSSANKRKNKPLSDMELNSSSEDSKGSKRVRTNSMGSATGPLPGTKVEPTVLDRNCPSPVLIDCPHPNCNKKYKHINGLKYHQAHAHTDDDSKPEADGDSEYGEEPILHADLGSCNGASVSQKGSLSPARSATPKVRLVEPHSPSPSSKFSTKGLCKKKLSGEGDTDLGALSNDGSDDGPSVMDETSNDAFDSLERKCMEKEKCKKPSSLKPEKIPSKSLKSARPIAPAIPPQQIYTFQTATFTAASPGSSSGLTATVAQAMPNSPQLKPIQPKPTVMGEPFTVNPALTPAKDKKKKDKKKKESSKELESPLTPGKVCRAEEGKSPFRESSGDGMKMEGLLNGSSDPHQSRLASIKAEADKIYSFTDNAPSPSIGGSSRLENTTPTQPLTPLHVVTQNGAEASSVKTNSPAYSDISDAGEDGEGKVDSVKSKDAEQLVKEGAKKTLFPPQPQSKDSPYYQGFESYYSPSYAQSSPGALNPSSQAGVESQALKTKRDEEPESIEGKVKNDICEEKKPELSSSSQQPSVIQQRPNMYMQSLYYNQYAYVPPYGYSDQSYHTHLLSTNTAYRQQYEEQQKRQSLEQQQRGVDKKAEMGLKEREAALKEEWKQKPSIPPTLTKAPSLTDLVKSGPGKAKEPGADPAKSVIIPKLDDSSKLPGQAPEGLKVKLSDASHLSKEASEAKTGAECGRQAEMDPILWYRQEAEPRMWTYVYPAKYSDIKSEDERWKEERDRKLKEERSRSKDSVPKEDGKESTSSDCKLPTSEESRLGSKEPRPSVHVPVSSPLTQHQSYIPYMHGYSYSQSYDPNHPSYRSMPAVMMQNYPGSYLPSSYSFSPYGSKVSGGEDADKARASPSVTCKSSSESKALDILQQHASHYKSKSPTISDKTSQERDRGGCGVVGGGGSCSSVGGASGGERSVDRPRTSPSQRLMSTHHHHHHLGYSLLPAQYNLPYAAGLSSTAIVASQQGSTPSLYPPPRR
inactive: lapatinib 0.023 | pictilisib -0.054 | crizotinib 0.026 | [1] -0.028 | duvelisib -0.042 | gandotinib 0.16 | tozasertib 0.024 | doramapimod -0.064 | bafetinib -0.111 | [2] 0.187 | nilotinib -0.14 | [3] -0.023 | dasatinib -0.014 | [4] 0.001 | [5] -0.044 | quisinostat -0.006 | tipifarnib 0.01 | [6] 0.061 | [7] -0.015 | [8] 0.003

VPS13C (UniProt Q709C8)
inactive: lapatinib -0.008 | pictilisib 0.023 | crizotinib 0.003 | [1] -0.065 | duvelisib 0.021 | gandotinib -0.055 | tozasertib 0.052 | doramapimod -0.006 | bafetinib -0.054 | [2] 0.213 | nilotinib 0.138 | [3] 0.043 | dasatinib -0.011 | [4] -0.069 | [5] -0.039 | quisinostat -0.034 | tipifarnib -0.177 | [6] -0.009 | [7] -0.028 | [8] -0.05

VANGL1 (UniProt Q8TAA9)
Chain of UniProt Q8TAA9 (Q8TAA9 whole entry, looked up): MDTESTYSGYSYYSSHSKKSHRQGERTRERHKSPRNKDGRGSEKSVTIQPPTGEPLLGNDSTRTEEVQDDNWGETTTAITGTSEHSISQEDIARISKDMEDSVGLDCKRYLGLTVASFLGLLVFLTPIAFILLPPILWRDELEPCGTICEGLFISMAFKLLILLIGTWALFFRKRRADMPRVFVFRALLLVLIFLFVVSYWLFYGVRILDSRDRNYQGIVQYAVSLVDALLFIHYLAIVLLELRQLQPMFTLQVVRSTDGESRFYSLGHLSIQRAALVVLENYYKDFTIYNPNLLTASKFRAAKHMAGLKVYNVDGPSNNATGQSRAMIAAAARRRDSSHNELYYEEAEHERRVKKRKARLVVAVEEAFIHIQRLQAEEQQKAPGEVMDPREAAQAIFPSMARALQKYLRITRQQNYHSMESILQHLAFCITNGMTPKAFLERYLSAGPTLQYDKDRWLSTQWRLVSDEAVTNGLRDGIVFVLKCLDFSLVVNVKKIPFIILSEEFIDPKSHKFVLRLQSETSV
inactive: lapatinib 0.047 | pictilisib -0.071 | crizotinib 0.031 | [1] 0.07 | duvelisib 0.099 | gandotinib 0.004 | tozasertib 0.016 | doramapimod -0.043 | bafetinib 0.016 | [2] 0.084 | nilotinib -0.086 | [3] -0.067 | dasatinib -0.019 | [4] 0.079 | [5] -0.036 | quisinostat 0.014 | tipifarnib 0.042 | [6] 0.009 | [7] 0.121 | [8] 0.034

VPS54 (UniProt Q9P1Q0)
active: quisinostat -0.409
inactive: lapatinib -0.018 | pictilisib 0.068 | crizotinib -0.296 | [1] -0.263 | duvelisib -0.012 | gandotinib 0.399 | tozasertib 0.047 | doramapimod 0.066 | bafetinib 0.431 | [2] 0.395 | nilotinib 0.013 | [3] -0.041 | dasatinib -0.112 | [4] 0.205 | [5] 0.146 | tipifarnib -0.111 | [6] 0.065 | [7] 0.089 | [8] -0.121

VPS33A (UniProt Q96AX1)
inactive: lapatinib 0 | pictilisib -0.005 | crizotinib -0.025 | [1] -0.03 | duvelisib 0.039 | gandotinib -0.043 | tozasertib 0.01 | doramapimod 0 | bafetinib 0.014 | [2] 0.036 | nilotinib -0.007 | [3] -0.004 | dasatinib -0.007 | [4] -0.027 | [5] 0.045 | quisinostat -0.018 | tipifarnib -0.006 | [6] 0.041 | [7] 0.021 | [8] -0.034

VCPIP1 (UniProt Q96JH7)
Chain of UniProt Q96JH7 (Q96JH7 whole entry, looked up): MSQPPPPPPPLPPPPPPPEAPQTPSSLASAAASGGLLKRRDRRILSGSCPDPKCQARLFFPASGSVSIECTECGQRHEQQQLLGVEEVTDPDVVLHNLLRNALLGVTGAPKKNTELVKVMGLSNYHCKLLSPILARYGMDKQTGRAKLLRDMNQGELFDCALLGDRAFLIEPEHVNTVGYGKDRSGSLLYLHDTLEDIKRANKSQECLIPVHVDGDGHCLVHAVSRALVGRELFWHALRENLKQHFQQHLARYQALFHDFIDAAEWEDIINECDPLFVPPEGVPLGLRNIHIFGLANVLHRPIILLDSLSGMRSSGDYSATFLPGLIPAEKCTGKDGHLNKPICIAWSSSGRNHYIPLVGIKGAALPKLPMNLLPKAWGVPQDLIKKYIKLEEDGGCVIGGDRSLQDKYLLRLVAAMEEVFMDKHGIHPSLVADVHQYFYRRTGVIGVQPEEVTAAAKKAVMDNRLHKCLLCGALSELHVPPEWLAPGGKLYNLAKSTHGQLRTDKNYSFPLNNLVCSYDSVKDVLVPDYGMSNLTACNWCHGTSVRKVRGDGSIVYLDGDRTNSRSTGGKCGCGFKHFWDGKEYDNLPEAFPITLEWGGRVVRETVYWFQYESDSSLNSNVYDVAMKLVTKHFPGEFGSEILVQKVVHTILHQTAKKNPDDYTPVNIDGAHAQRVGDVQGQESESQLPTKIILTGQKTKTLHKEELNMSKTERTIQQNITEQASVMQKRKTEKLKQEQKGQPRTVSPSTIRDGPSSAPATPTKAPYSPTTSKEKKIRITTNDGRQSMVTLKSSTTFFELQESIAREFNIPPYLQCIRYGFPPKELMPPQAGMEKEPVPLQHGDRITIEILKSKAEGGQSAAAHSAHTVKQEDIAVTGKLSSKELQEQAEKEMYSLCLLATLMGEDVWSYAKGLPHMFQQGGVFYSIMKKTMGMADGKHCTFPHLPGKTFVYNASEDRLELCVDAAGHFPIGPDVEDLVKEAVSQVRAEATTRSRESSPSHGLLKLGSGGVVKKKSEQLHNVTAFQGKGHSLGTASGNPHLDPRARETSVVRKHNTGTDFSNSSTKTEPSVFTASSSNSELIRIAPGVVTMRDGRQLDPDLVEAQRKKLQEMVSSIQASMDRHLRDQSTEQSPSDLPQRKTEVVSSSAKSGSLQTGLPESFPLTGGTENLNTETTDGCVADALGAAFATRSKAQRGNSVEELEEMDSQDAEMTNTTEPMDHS
inactive: lapatinib -0.061 | pictilisib -0.053 | crizotinib -0.052 | [1] -0.059 | duvelisib -0.002 | gandotinib -0.038 | tozasertib -0.028 | doramapimod 0.025 | bafetinib -0.043 | [2] 0.1 | nilotinib -0.006 | [3] 0.044 | dasatinib -0.045 | [4] -0.025 | [5] 0.016 | quisinostat -0.046 | tipifarnib 0.011 | [6] 0.031 | [7] 0.029 | [8] -0.059

USP3 (UniProt Q9Y6I4)
inactive: lapatinib -0.016 | pictilisib 0.001 | crizotinib -0.033 | [1] 0.031 | duvelisib 0.01 | gandotinib -0.056 | tozasertib 0.021 | doramapimod -0.03 | bafetinib 0.01 | [2] -0.04 | nilotinib 0.045 | [3] -0.015 | dasatinib -0.028 | [4] 0.028 | [5] 0.008 | quisinostat -0.01 | tipifarnib -0.054 | [6] 0.107 | [7] -0.005 | [8] -0.042

YLPM1 (UniProt P49750)
inactive: lapatinib 0.031 | pictilisib -0.019 | crizotinib 0.064 | [1] 0.147 | duvelisib 0.009 | gandotinib -0.067 | tozasertib 0.017 | doramapimod -0.042 | bafetinib -0.09 | [2] -0.054 | nilotinib -0.023 | [3] -0.192 | dasatinib 0.018 | [5] 0.021 | quisinostat -0.015 | tipifarnib -0.011 | [6] 0.033 | [7] 0.041 | [8] -0.013
active: [4] -0.384

ZFYVE19 (UniProt Q96K21)
inactive: lapatinib 0.042 | pictilisib 0.017 | crizotinib 0.007 | [1] -0.125 | duvelisib -0.005 | gandotinib 0.085 | tozasertib 0.046 | doramapimod -0.029 | bafetinib 0 | [2] 0.149 | nilotinib 0.014 | [3] -0.001 | dasatinib 0.007 | [4] 0.053 | [5] -0.041 | quisinostat -0.01 | tipifarnib 0.006 | [6] -0.003 | [7] 0.014 | [8] 0.003

USP9X (UniProt Q93008)
inactive: lapatinib -0.031 | pictilisib -0.027 | crizotinib -0.058 | [1] -0.015 | duvelisib -0.017 | gandotinib -0.127 | tozasertib 0.011 | doramapimod 0.004 | bafetinib -0.034 | [2] 0.027 | nilotinib -0.01 | [3] 0 | dasatinib -0.045 | [4] 0.002 | [5] 0 | quisinostat -0.017 | tipifarnib -0.024 | [6] 0.03 | [7] 0.02 | [8] -0.003

USP34 (UniProt Q70CQ2)
inactive: lapatinib -0.002 | pictilisib -0.008 | crizotinib -0.094 | [1] 0.03 | duvelisib 0.004 | gandotinib -0.122 | tozasertib 0.011 | doramapimod 0.01 | bafetinib -0.041 | [2] 0.018 | nilotinib -0.018 | [3] -0.002 | dasatinib -0.042 | [4] -0.018 | [5] 0.023 | quisinostat -0.041 | tipifarnib 0.021 | [6] 0.074 | [7] 0.018 | [8] 0

WIPI2 (UniProt Q9Y4P8)
inactive: lapatinib 0.006 | pictilisib -0.024 | crizotinib -0.02 | [1] -0.086 | duvelisib -0.008 | gandotinib 0.089 | tozasertib -0.003 | doramapimod 0.098 | bafetinib -0.025 | [2] 0.035 | nilotinib 0.032 | [3] 0.043 | dasatinib 0.007 | [4] -0.018 | [5] -0.004 | quisinostat -0.054 | tipifarnib 0.011 | [6] 0.053 | [7] -0.005 | [8] 0.021
